Bioassay records deposited in PubChem BioAssay by ICCB-Longwood Screening Facility, Harvard Medical School.
VACV E9 pol inh = vaccinia E9 polymerase processive synthesis inhibitors, primary screen, biochemical, absorbance. Vaccinia virus DNA polymerase (E9) processive complex. AID 493162, 2011. normalized absorbance, % (concentration not given with the values). in vitro processive DNA synthesis, absorbance read-out; stronger effect = lower value. 46,000 tested, 0.94% active; in the data active = normalized absorbance mostly below about 85%, no sharp cut-off; inactive = mostly above about 86%
The depositor's hits bear a star. The entries come from a sample that favours hits as a whole.

SMILES | VACV E9 pol inh
CCOC(=O)c1c(NC(=O)/C=C\C(=O)O)sc(C)c1-c1ccccc1 | 63*
N=c1sc(C(=O)c2ccccc2)c2scc(-c3ccccc3)n12 | 99
N#CC(C#N)=C(Nc1ccccc1Cl)SCc1cccc(F)c1 | 26*
CCOC(=O)C1=CN(C)C=C(C(=O)OCC)C1c1cc(Br)c(O)c(OC)c1 | 108
COC(=O)c1cc(-c2ccccc2)nc2ccc(C)cc12 | 105
CC1C/C(=C/c2ccco2)C(C)N(C)C1 (stereo not drawn) | 104
CC(=O)N[C@@H](Cc1c[nH]c2ccccc12)C(=O)O | 100
CNN1C(=O)c2cccc3cccc(c23)C1=O | 64*
O=C(Nc1ncccn1)c1c[nH]c2ccccc2c1=O | 98
Cc1c(C)n(CC(O)CNC2CCCCC2)c2ccccc12 (stereo not drawn) | 100
Cc1nc2ccccc2c2c1C(=O)CC(c1ccc(F)cc1)=N2 | 106
COc1ccc(CC(=O)NC(=S)Nc2cccnc2Cl)cc1 | 103
COc1ccc(CN2CCCN(Cc3ccc(OC)cc3)C2c2cccc(C)n2)cc1 | 87
O=C(NCCCN1CCCCC1)c1ccc2c(c1)sc1nc(-c3ccccc3)cn12 | 58*
O=C(CCN1C(=O)c2ccccc2Sc2ncccc21)NC1CCCC1 | 102
c1c2c(cc3sc(N4CCOCC4)nc13)OCCO2 | 98
OC(CNCc1ccccc1)Cn1c2c(c3ccccc31)CCCC2 (stereo not drawn) | 100
CCOC(=O)c1c(NC(C)=O)sc(Br)c1-c1ccc(C)cc1 | 89
CC(C)Cn1c2ccccc2c2ccccc21 | 98
COc1ccc(-c2ccnc(SCc3ccc(Cl)cc3Cl)n2)cc1 | 111
CC1(C)CC(NC(=O)C(F)(F)F)C(NC(=O)C(F)(F)F)C(C)(C)N1 (stereo not drawn) | 101
NC(=O)c1ccc(CN2CCOCC2)cc1 | 102
c1ccc(C2CC(c3ccccc3)n3nnnc3N2)cc1 (stereo not drawn) | 104
CCOC(=O)c1cccc2c1-c1ccccc1/C2=N/O | 94
CCCCN1CN=C(Nc2nc(C)c3ccccc3n2)NC1 | 96
SMILES | VACV E9 pol inh
CC[n+]1c(-c2ccccc2)c2cc(N)ccc2c2ccc(N)cc21 | 12*
CC(C)N=Cc1c(O)[nH]c2ccccc12 | 100
O=C(NCc1noc2ccccc12)Nc1cccc(C(F)(F)F)c1 | 96
O=C(O)c1ccccc1-c1c2cc(Br)c(=O)cc-2oc2[c]([Hg])c(O)c(Br)cc12 | 18*
CCOC(=O)Cn1c2ccc(Cl)cc2c2nc3ccccc3nc21 | 109
O=c1nc(-c2cccs2)cc(C(F)(F)F)[nH]1 | 110
CCc1ccc(/C=C2\Sc3ccccc3N(CC(=O)O)C2=O)cc1 | 66*
Cn1nnnc1SCC1=C(C(=O)O)N2C(=O)C(NC(=O)C(O)c3ccccc3)C2SC1 (stereo not drawn) | 64*
COc1ccc(OCc2c(C#N)c3ccccc3n2C)cc1 | 99
CCOC(=O)N1CCN(C(=O)c2ccc3c(c2)sc2nc(-c4ccc(OC)cc4)cn23)CC1 | 99
CCOc1ccc(NC(NC(=O)c2cccs2)C(=O)c2ccccc2)cc1 (stereo not drawn) | 100
COc1ccc(O)c(C=Nc2ccccc2)c1 | 104
COc1ccccc1CNC(=O)COc1cc(C)nn1-c1ccc(Cl)cc1 | 101
Cc1cc(C(F)(F)F)nn1Cc1ccc(C(=O)O)cc1 | 93
c1ccc2c(c1)CC(CN1CCCCC1)O2 (stereo not drawn) | 103
